A selection: hits, their analogues and other compounds. The true share with any hit is near 3.5%.
GPR151 ag: activators of human GPR151 | PathHunter beta-arrestin GPR151 cells, luminescence | 1% of 650,000 active | AID 1508602 | activation, % at 11.2 µM; in the data active = activation above about 4.9%
TEAD-YAP block: TEAD-YAP interaction inhibition | HEK-TIYL cells, TEAD-Gal4/YAP UAS-luciferase luminescence | inhibition, % at 9.12 µM | 1.4% of 640,000 active; in the data active = inhibition above about 32%
FBW7 activator: human FBW7 E3 ligase activation, primary screen; AlphaScreen FBW7–phospho-cyclin E peptide binding, activator screen; Q969H0; 0.13% of 650,000 active; normalized activity (activation), % at 26.1 µM; AID 1259310; in the data active = normalized activity above about 1.9%;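 note: purified mutant Fbw7 with reduced substrate affinity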
Target sequence (Q969H0 whole entry, looked up): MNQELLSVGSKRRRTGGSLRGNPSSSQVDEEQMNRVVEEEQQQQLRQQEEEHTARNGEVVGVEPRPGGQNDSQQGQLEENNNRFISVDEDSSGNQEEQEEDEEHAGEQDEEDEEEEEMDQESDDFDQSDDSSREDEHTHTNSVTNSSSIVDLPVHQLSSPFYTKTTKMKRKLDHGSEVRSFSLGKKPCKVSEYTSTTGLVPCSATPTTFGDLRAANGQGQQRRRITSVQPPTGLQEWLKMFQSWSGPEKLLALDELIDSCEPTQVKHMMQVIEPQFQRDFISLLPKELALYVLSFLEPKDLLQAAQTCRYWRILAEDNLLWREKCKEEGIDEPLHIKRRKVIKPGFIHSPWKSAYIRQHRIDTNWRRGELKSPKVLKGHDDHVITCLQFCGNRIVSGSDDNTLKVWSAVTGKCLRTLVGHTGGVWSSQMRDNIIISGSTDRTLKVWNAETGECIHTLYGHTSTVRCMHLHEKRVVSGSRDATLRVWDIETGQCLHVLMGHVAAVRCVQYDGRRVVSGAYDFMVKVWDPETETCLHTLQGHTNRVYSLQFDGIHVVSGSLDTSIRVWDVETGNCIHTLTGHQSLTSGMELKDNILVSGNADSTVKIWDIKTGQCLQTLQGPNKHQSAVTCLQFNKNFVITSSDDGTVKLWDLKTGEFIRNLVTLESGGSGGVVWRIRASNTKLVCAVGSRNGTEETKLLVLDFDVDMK
MITF primary: human MITF inhibition, primary screen; O75030; AlphaScreen MITF homodimerization, bead proximity signal; inhibition, % at 2.6 µM; 0.91% of 650,000 active; AID 1259374; in the data active = inhibition above about 50%
Numbers stand for hits.

Results for CC(C)CCNC(=O)c1cc(=O)[nH]c2ccc(Br)cc12 ?
GPR151 ag: inactive; TEAD-YAP block: inactive; FBW7 activator: inactive; MITF primary: inactive

Results for CSc1nc2sccn2c(=O)c1C(=O)NCC(F)(F)F ?
GPR151 ag: inactive; TEAD-YAP block: inactive; FBW7 activator: inactive; MITF primary: inactive

What do the screens show for `COC(=O)Nc1ccc(S(=O)(=O)N2CCCc3ccccc32)cc1`?
GPR151 ag: inactive; TEAD-YAP block: 56; FBW7 activator: inactive; MITF primary: inactive

What do the screens show for `CC(C)OC1(C(F)(F)F)NC(=O)N(c2cccc(C(F)(F)F)c2)C1=O` (stereo not given)?
GPR151 ag: inactive; TEAD-YAP block: inactive; FBW7 activator: inactive; MITF primary: inactive

Results for OCC1CCCN1c1nc(NCc2nc3ccccc3[nH]2)c2ncn(-c3ccsc3)c2n1 (stereo not given) ?
GPR151 ag: inactive; TEAD-YAP block: 72; FBW7 activator: inactive; MITF primary: inactive

How did Cc1ccc(C(=O)Nc2ccc(OCC(=O)O)cc2)cc1 do in these assays?
GPR151 ag: inactive; TEAD-YAP block: 37; FBW7 activator: inactive; MITF primary: inactive

How did O=C(CN1C(=O)c2ccccc2C1=O)Oc1c(-c2ccccc2)oc2ccccc2c1=O do in these assays?
GPR151 ag: inactive; TEAD-YAP block: inactive; FBW7 activator: inactive; MITF primary: inactive

How did CC(C)C(=O)NCC1CCC2(CCN(Cc3ccc(C#CC(C)(C)O)cc3)CC2)O1 (stereo not given) do in these assays?
GPR151 ag: inactive; TEAD-YAP block: 51; FBW7 activator: inactive; MITF primary: inactive

How did COc1cccc(/C=N/Nc2ncccc2[N+](=O)[O-])c1O do in these assays?
GPR151 ag: inactive; TEAD-YAP block: 98; FBW7 activator: inactive; MITF primary: inactive

Results for COc1ccc(OC)c(C2C=C(c3ccc(Cl)cc3)Nc3ncnn32)c1 (stereo not given) ?
GPR151 ag: inactive; TEAD-YAP block: inactive; FBW7 activator: inactive; MITF primary: inactive

How did O=C(c1cc(Sc2ccccc2Cl)nc2ccccc12)N1CCC2(CC1)OCCO2 do in these assays?
GPR151 ag: inactive; TEAD-YAP block: inactive; FBW7 activator: inactive; MITF primary: inactive

How did O=C(NC(=S)Nc1ccc(O)cc1)c1ccccc1[N+](=O)[O-] do in these assays?
GPR151 ag: inactive; TEAD-YAP block: inactive; FBW7 activator: inactive; MITF primary: inactive

How did c1cnc(Nc2nc(Nc3ccc4c(c3)OCO4)c3ncn(C4CCCCC4)c3n2)cn1 do in these assays?
GPR151 ag: inactive; TEAD-YAP block: inactive; FBW7 activator: inactive; MITF primary: inactive

Results for O=C(c1cc(-c2ccccc2)on1)N1CCCCCC1 ?
GPR151 ag: inactive; TEAD-YAP block: inactive; FBW7 activator: inactive; MITF primary: inactive

Results for CC1(C)CC(=O)N(CC(=O)NCc2cccnc2)c2ccccc2S1 ?
GPR151 ag: inactive; TEAD-YAP block: inactive; FBW7 activator: inactive; MITF primary: inactive

How did Cc1ncc(CO)c(/C=N/NC(=O)c2cc(O)c(O)c(O)c2)c1O do in these assays?
GPR151 ag: inactive; TEAD-YAP block: inactive; FBW7 activator: inactive; MITF primary: 98.6

How did COc1cc(Nc2nccn3c(-c4cccc(C(C)=O)c4)cnc23)cc(OC)c1OC do in these assays?
GPR151 ag: inactive; TEAD-YAP block: 54; FBW7 activator: inactive; MITF primary: inactive

What do the screens show for `CCCn1c(SCCOc2ccccc2OC)nc2ccccc21`?
GPR151 ag: inactive; TEAD-YAP block: inactive; FBW7 activator: inactive; MITF primary: inactive

Results for CC(C)(C)c1ccc(C(=O)Nc2cccc(C(=O)O)c2)cc1 ?
GPR151 ag: inactive; TEAD-YAP block: 84; FBW7 activator: inactive; MITF primary: inactive

How did COc1cc(/C=C2\SC(=S)N(CCCC(=O)O)C2=O)ccc1O do in these assays?
GPR151 ag: inactive; TEAD-YAP block: 62; FBW7 activator: inactive; MITF primary: inactive

How did O=C(N[C@H]1CC[C@@H](c2nc3ccc(-c4ccncc4)cc3[nH]2)C1)c1cccs1 do in these assays?
GPR151 ag: inactive; TEAD-YAP block: inactive; FBW7 activator: inactive; MITF primary: inactive

Results for Cc1ccc(Nc2nc(-c3ccc(O)cc3)cs2)nc1 ?
GPR151 ag: inactive; TEAD-YAP block: 33; FBW7 activator: inactive; MITF primary: inactive

What do the screens show for `O=C(NCc1cccc(C(F)(F)F)c1)c1cccc(N2CCc3ccccc3C2)n1`?
GPR151 ag: inactive; TEAD-YAP block: inactive; FBW7 activator: inactive; MITF primary: inactive

What do the screens show for `COc1ccccc1-c1nnc(Nc2nc3c(OC)cccc3s2)o1`?
GPR151 ag: inactive; TEAD-YAP block: 53; FBW7 activator: inactive; MITF primary: inactive

How did COc1ccc(C(=O)Nn2c(SCC(=O)N3CCN(c4ccccc4)CC3)nc3ccccc3c2=O)cc1 do in these assays?
GPR151 ag: inactive; TEAD-YAP block: 76.8; FBW7 activator: inactive; MITF primary: inactive

Results for FC(F)(F)c1cccc(-c2cnc3ccc(NCCc4cccnc4)nn23)c1 ?
GPR151 ag: inactive; TEAD-YAP block: 36.7; FBW7 activator: inactive; MITF primary: inactive

Results for C=CC(=O)Nc1ccc(Br)cc1 ?
GPR151 ag: inactive; TEAD-YAP block: 36; FBW7 activator: inactive; MITF primary: inactive

How did COc1ccc(C(=O)N/N=C(\C)CC(=O)NCc2ccco2)cc1OC do in these assays?
GPR151 ag: inactive; TEAD-YAP block: 35; FBW7 activator: inactive; MITF primary: inactive

How did COc1ccc(C)cc1-n1c(C)cc(/C=C2/C(=N)N3C=C(C)SC3=NC2=O)c1C do in these assays?
GPR151 ag: inactive; TEAD-YAP block: 50.9; FBW7 activator: inactive; MITF primary: inactive

Results for NC(=O)c1ccccc1Nc1cc(NC(=O)Cc2ccc3c(c2)OCO3)ncc1C(F)(F)F ?
GPR151 ag: inactive; TEAD-YAP block: 100.0; FBW7 activator: inactive; MITF primary: inactive

How did Cc1nc2ccccc2c(=O)n1N.[Cl][Co][Cl] do in these assays?
GPR151 ag: inactive; TEAD-YAP block: inactive; FBW7 activator: inactive; MITF primary: inactive

What do the screens show for `COc1ccc(C(c2ccc3cccnc3c2O)N2CCOCC2)cc1` (stereo not given)?
GPR151 ag: inactive; TEAD-YAP block: 80.0; FBW7 activator: inactive; MITF primary: inactive

What do the screens show for `Cc1cc(OCCCNCCO)ccc1C(C)C`?
GPR151 ag: inactive; TEAD-YAP block: 64; FBW7 activator: inactive; MITF primary: inactive

Results for CN1CCN(c2ncn(-c3ccc(Nc4nccc(-c5cc(F)cc(N6CCOCC6)c5)n4)cc3)n2)CC1 ?
GPR151 ag: inactive; TEAD-YAP block: 56; FBW7 activator: inactive; MITF primary: inactive

What do the screens show for `COc1cccc(/C=N/NC(=O)c2cccs2)c1`?
GPR151 ag: inactive; TEAD-YAP block: inactive; FBW7 activator: inactive; MITF primary: inactive

How did COc1ccc(C2/C(=C(/O)c3ccc(C)cc3)C(=O)C(=O)N2CCCN2CCOCC2)cc1OC (stereo not given) do in these assays?
GPR151 ag: inactive; TEAD-YAP block: inactive; FBW7 activator: inactive; MITF primary: inactive

Results for CC(=O)Nc1ccc(NC(=O)c2ccc3nc(-c4ccc(C(=O)N5CCN(C)CC5)cc4)sc3c2)cc1 ?
GPR151 ag: inactive; TEAD-YAP block: inactive; FBW7 activator: inactive; MITF primary: inactive

How did COc1ccc(CCn2c(SCC(=O)Nc3ccc(C)c(Cl)c3)nc3ccccc3c2=O)cc1OC do in these assays?
GPR151 ag: inactive; TEAD-YAP block: inactive; FBW7 activator: inactive; MITF primary: inactive

Results for O=C1[C@@H]2CCCN2C(=O)c2ccccc2N1Cc1ccc2ccccc2n1 ?
GPR151 ag: inactive; TEAD-YAP block: inactive; FBW7 activator: inactive; MITF primary: inactive

Source: PubChem
